p47phox inh: p47phox/p22phox peptide binding inhibitors, primary screen, biochemical, uHTS, NADPH oxidase regulatory subunit. Neutrophil cytosol factor 1 (Homo sapiens), P14598. actives 0.53% (n = 220,000). fluorescence polarization, 2 h. inhibition, % at 24.7 µM;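 also: 0% = p47phox with labelled peptide and 100% = labelled peptide alone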
Mcl1 Noxa PPI: Mcl-1/Noxa binding inhibitors, primary screen, biochemical, TR-FRET, 1536-well | Induced myeloid leukemia cell differentiation protein Mcl-1 (Homo sapiens), Q07820 | TR-FRET Mcl-1/Noxa peptide binding, 2 h | inhibition, % at 21.7 µM | actives 1.5% (n = 220,000) | AID 1022, 2008;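 active = compounds that cut the protein-peptide binding signal by more than 50% relative to plate controls in a single-dose test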;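 also: His-tagged Mcl-1 with rhodamine Noxa BH3 peptide and terbium anti-His antibody; 0% = Mcl-1 plus Noxa peptide wells and 100% = peptide-only wells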
Target sequence (Q07820 whole entry, looked up): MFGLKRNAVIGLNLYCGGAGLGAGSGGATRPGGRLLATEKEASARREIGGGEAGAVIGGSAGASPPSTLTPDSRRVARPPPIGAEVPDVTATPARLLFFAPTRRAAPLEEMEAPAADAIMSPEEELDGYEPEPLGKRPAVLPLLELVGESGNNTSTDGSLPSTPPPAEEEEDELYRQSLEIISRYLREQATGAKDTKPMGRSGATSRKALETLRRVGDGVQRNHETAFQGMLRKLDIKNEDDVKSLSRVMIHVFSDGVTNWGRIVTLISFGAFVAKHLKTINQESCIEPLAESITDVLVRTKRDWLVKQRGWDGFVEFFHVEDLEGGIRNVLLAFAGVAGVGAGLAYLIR
Bim-Mcl-1: inhibitors of Bim peptide binding to Mcl-1, primary screen, biochemical, bead-based flow cytometry, multiplex; inhibition, % at 10 µM; actives 0.1% (n = 190,000); Induced myeloid leukemia cell differentiation protein Mcl-1 (Homo sapiens), Q07820; Bim peptide-Mcl-1 binding; in the data active = inhibition above about 40%;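 also: 0% = no compound tracer wells and 100% = peptide blocker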
eIF4E 4G PPI: eIF4E–eIF4G protein interaction inhibitors, primary screen, biochemical, uHTS, TR-FRET, eIF4GI fragment. TR-FRET eIF4E-eIF4GI(517-606) binding, 2 h. inhibition, % at 21.7 µM. actives 0.37% (n = 220,000). AID 782, 2007;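 also: 0% = full FRET control wells and 100% = background wells lacking eIF4GI fragment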
14-3-3 Bad inh: inhibitors of 14-3-3 zeta/Bad binding, primary screen, biochemical, TR-FRET, bovine 14-3-3 zeta. TR-FRET 14-3-3zeta/Dy647-pBad peptide displacement, 1 h. inhibition, % at 21.7 µM. actives 0.71% (n = 220,000);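 active = inhibition above about 70%, limit read from the data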;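 also: 0% = full 14-3-3 plus peptide FRET controls and 100% = background without 14-3-3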
Target sequence (P63103 whole entry, looked up): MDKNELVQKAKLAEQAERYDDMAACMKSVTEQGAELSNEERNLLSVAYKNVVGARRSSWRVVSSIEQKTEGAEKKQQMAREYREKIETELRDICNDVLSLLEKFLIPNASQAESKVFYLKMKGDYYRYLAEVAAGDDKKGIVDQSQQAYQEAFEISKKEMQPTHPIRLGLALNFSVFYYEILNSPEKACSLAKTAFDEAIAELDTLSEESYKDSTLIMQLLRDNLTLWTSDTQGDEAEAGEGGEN
Mcl1-Bid inh: Mcl-1/Bid binding inhibitors, primary screen, biochemical, TR-FRET, 1536-well. Induced myeloid leukemia cell differentiation protein Mcl-1 (Homo sapiens), Q07820. TR-FRET Mcl-1/Bid-Dy647 peptide binding. inhibition, % at 21.7 µM. actives 0.97% (n = 220,000);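 active = compounds that cut the binding signal by more than half at the single screening dose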;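 also: His-tagged Mcl-1 with europium anti-His antibody binding Bid BH3 peptide; 0% = Mcl-1 plus peptide wells and 100% = peptide-only wells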
An asterisk follows results filed as active; [ ] = remark or other dose. Most compounds without a hit are left out; they make up all but 3.3% or so of the library.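 The calls were made as follows, unless noted: active = inhibition above about 30% (limit read from the data); inactive = the rest.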

Screening N#C/C(=C\c1ccc(Cl)s1)C(=O)N1CCN(c2ccccc2)CC1 returned p47phox inh -5, Mcl1 Noxa PPI 11, Bim-Mcl-1 0, eIF4E 4G PPI 4, 14-3-3 Bad inh -9 and Mcl1-Bid inh -38.
Screening COc1ccc(NC(=O)c2cc3c(=O)n(C)c4ccccc4c3s2)cc1OC returned p47phox inh 14, Mcl1 Noxa PPI 41, Bim-Mcl-1 -3, eIF4E 4G PPI 10, 14-3-3 Bad inh 6 and Mcl1-Bid inh 55*.
For O=C(CN1C(=O)S/C(=C/c2cccnc2)C1=O)N1CCOCC1 the results were p47phox inh -15, Mcl1 Noxa PPI 31, Bim-Mcl-1 -1, eIF4E 4G PPI 4, 14-3-3 Bad inh -4 and Mcl1-Bid inh -2.
For NC(=O)c1nc(-c2ccco2)nc2c1[nH]c(=O)n2-c1ccc(Cl)c(Cl)c1 the results were p47phox inh -37, Mcl1 Noxa PPI 33, eIF4E 4G PPI 6, 14-3-3 Bad inh 43 and Mcl1-Bid inh 41.
For Cn1c(N)c(C(=O)CSc2nc3ccccc3c(=O)n2Cc2ccccc2)c(=O)n(C)c1=O the results were p47phox inh -12, Mcl1 Noxa PPI -91, eIF4E 4G PPI 3, 14-3-3 Bad inh 67 and Mcl1-Bid inh 52*.
For Cn1c(Cc2ccccc2)nnc1SCc1ccc(C(=O)O)cc1 the results were p47phox inh 0, Mcl1 Noxa PPI 17, Bim-Mcl-1 -6, eIF4E 4G PPI -3, 14-3-3 Bad inh -7 and Mcl1-Bid inh -12.
COc1ccccc1-c1nc(-c2ccc(Br)cc2)no1 was read as p47phox inh -8, Mcl1 Noxa PPI -22, Bim-Mcl-1 7, eIF4E 4G PPI 0, 14-3-3 Bad inh 9 and Mcl1-Bid inh -22.
Screening CC12CN3CC(C)(CN(C1)C3c1ccccc1F)C2 (centres undefined) returned p47phox inh -10, Mcl1 Noxa PPI -5, eIF4E 4G PPI -4, 14-3-3 Bad inh -12 and Mcl1-Bid inh -16.
Screening O=C1NC(c2ccc3c(c2)OCO3)Oc2ccccc21 (centres undefined) returned p47phox inh -1, Mcl1 Noxa PPI 10, Bim-Mcl-1 0, eIF4E 4G PPI 37*[fluorescence artefact?], 14-3-3 Bad inh 15 and Mcl1-Bid inh -22.
Screening CCN1CCCc2cc(CN(CCN3CCOCC3)C(=S)Nc3cccc(C)c3)ccc21 returned p47phox inh -16, Mcl1 Noxa PPI 64*, Bim-Mcl-1 -2, eIF4E 4G PPI 2, 14-3-3 Bad inh 12 and Mcl1-Bid inh -98.
CCN(CC)c1ccc(NC(=O)Nc2ccc(C(C)=O)cc2)cc1 was read as p47phox inh -12, Mcl1 Noxa PPI 97*, Bim-Mcl-1 -5, eIF4E 4G PPI -3, 14-3-3 Bad inh 0 and Mcl1-Bid inh 5.
For CC(C)(C)c1cc(CN2CCN(CCO)CC2)cc(C(C)(C)C)c1O the results were p47phox inh -8, Mcl1 Noxa PPI 28, Bim-Mcl-1 -4, eIF4E 4G PPI 4, 14-3-3 Bad inh 21 and Mcl1-Bid inh 62*.
For Cc1ccc(-c2nnc(Cc3ccc(Cl)cc3)o2)cc1 the results were p47phox inh -4, Mcl1 Noxa PPI -21, Bim-Mcl-1 40*, eIF4E 4G PPI -1, 14-3-3 Bad inh 3 and Mcl1-Bid inh -6.
`O=C(Nc1ccccc1O)c1nc(Cl)ccc1Cl` gave p47phox inh -11, Mcl1 Noxa PPI 11, Bim-Mcl-1 1, eIF4E 4G PPI -2, 14-3-3 Bad inh -9 and Mcl1-Bid inh -32.
CN(C)c1ccc(-n2cccc2)cc1 was read as p47phox inh -4, Mcl1 Noxa PPI 62*, eIF4E 4G PPI 12, 14-3-3 Bad inh 1 and Mcl1-Bid inh -104.
`CN(C)c1ccc(NC(=O)/C=C/c2c(Cl)cccc2Cl)cc1` gave p47phox inh 8, Mcl1 Noxa PPI 83*, Bim-Mcl-1 -8, eIF4E 4G PPI 8, 14-3-3 Bad inh 7 and Mcl1-Bid inh 9.
`COc1ccc(OC)c(/C=N/NC(=O)CSc2cc(C)nc3c(OC)cccc23)c1` gave p47phox inh 14, Mcl1 Noxa PPI 39, Bim-Mcl-1 0, eIF4E 4G PPI 21, 14-3-3 Bad inh 86* and Mcl1-Bid inh 35.
N#C/C(=C1/CCCCCN1)c1nc2ccccc2s1 was read as p47phox inh -44, Mcl1 Noxa PPI 3, Bim-Mcl-1 -1, eIF4E 4G PPI 2, 14-3-3 Bad inh -16 and Mcl1-Bid inh 98*.
Screening Cc1n[nH]c(=O)nc1NCc1ccccc1 returned p47phox inh -11, Mcl1 Noxa PPI 5, Bim-Mcl-1 -7, eIF4E 4G PPI 1, 14-3-3 Bad inh -3 and Mcl1-Bid inh -19.
For COc1ccc(NS(=O)(=O)c2cc(NC(=O)c3nc4nc(C)cc(C)n4n3)ccc2C)cc1 the results were p47phox inh 8, Mcl1 Noxa PPI 8, Bim-Mcl-1 -2, eIF4E 4G PPI -1, 14-3-3 Bad inh 62 and Mcl1-Bid inh -16.
`O=C(NC(=S)NNS(=O)(=O)c1ccc(Cl)cc1)c1cccnc1` gave p47phox inh -6, Mcl1 Noxa PPI -26, Bim-Mcl-1 -2, eIF4E 4G PPI -1, 14-3-3 Bad inh -24 and Mcl1-Bid inh -62.
Screening O=c1[nH]sc2ccccc12 returned p47phox inh 5, Mcl1 Noxa PPI 13, Bim-Mcl-1 -5, eIF4E 4G PPI 12, 14-3-3 Bad inh 1 and Mcl1-Bid inh -65.
Screening COC(=O)[C@@H]1C[C@@]2(O)[C@@H](O)[C@@H](O)[C@@H](O)C[C@H]2N1Cc1ccc(Cl)cc1 returned p47phox inh -8, Mcl1 Noxa PPI 4, eIF4E 4G PPI 0, 14-3-3 Bad inh 1 and Mcl1-Bid inh -35.
For Cc1ccc(C)c2nc3sc(C(=O)N4CCOCC4)c(N)c3cc12 the results were p47phox inh -11, Mcl1 Noxa PPI 60*, Bim-Mcl-1 0, eIF4E 4G PPI 2, 14-3-3 Bad inh 8 and Mcl1-Bid inh -55.
For NC(=O)Oc1cccc(OC(N)=O)c1 the results were p47phox inh -11, Mcl1 Noxa PPI -1, eIF4E 4G PPI 4, 14-3-3 Bad inh -2 and Mcl1-Bid inh -9.
For CCOc1ccc(/C=C2\SC(=S)NC2=O)cc1OC the results were p47phox inh -38, Mcl1 Noxa PPI 21, Bim-Mcl-1 2, eIF4E 4G PPI -5, 14-3-3 Bad inh -10 and Mcl1-Bid inh -17.

Screening data from PubChem.
